Assay results as given in PubChem BioAssay (NCI).
This is part of a sample that, as a whole, favours compounds with a hit. Of some 79,000 tested, about 15% had one in any assay. A number with no mark means an inactive call. Activity calls are given as the source filed them. Rule as the data show it: active = growth inhibition above about 70%; inactive = the rest. Where a SMILES comes first, the peptide text is derived from it.

How the values were obtained:
[1] = NCI Yeast Anticancer Drug Screen. Data for the rad50 strain (AID 155);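 also: 0% = growth of vehicle-only cultures of the same strain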; conditions: S. cerevisiae rad50 strain growth inhibition; at 50.0 µM; active compounds read high
Method in brief: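 Inhibition values express reduced yeast growth in compound-treated cultures relative to vehicle-treated controls.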

[2] = NCI Yeast Anticancer Drug Screen. Data for the mec2-1 strain (AID 157); conditions: S. cerevisiae mec2-1 strain, at 50.0 µM, active compounds read high
Method in brief: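 Using mec2-1 yeast: add compound, measure growth, express inhibition versus vehicle-treated cultures.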

[3] = NCI Yeast Anticancer Drug Screen. Data for the sgs1 mgt1 strain (AID 161);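 also: 0% = growth of cultures given vehicle only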; conditions: S. cerevisiae sgs1 mgt1 strain, at 50.0 µM, active compounds read high
Method in brief: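 This yeast growth screen uses a strain with defined DNA-repair lesions; compound-treated growth is compared with vehicle-treated growth.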

[4] = NCI Yeast Anticancer Drug Screen. Data for the cln2 rad14 strain (AID 165);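 also: 0% = growth equal to vehicle treated cultures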; conditions: S. cerevisiae cln2 rad14 strain, at 50.0 µM, active compounds read high
Method in brief: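 Yeast strain cln2 rad14, bearing defects in cell cycle control and DNA repair, serves as the test system; values reflect growth inhibition compared with vehicle.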

[5] = NCI Yeast Anticancer Drug Screen. Data for the bub3 strain (AID 167); conditions: S. cerevisiae bub3 mutant strain, at 50.0 µM, active compounds read high
Method in brief: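 Steps: expose the mutant yeast strain to compound; grow alongside vehicle-treated cultures; measure growth; express inhibition against the vehicle cultures.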

[6] = NCI Yeast Anticancer Drug Screen. Data for the mlh1 rad18 strain (AID 175); conditions: S. cerevisiae mlh1 rad18 strain growth inhibition; at 50.0 µM; active compounds read high
Method in brief: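 Steps: expose repair-defective yeast to compound; measure growth; express inhibition against vehicle-treated controls.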

Structure (SMILES) | growth inhibition [1] | growth inhibition [2] | growth inhibition [3] | growth inhibition [4] | growth inhibition [5] | growth inhibition [6]
CC(C)=NN/C=N/S(=O)(=O)c1ccc(C)cc1 | 15.2% | 6.05% | 10.4% | 25% | 2.1% | 4.65%
N#CCCN(c1ccc(C=O)cc1)S(=O)(=O)c1ccccc1 | -0.1% | -13% | -1.75% | 5.75% | -13.4% | -15.7%
CCCCCCCNc1ccc(C(=O)OCC)cc1 | -1.5% | 5.35% | -1.95% | 8.15% | 7.3% | -7.55%
c1ccc(-c2ccc(-c3ccccc3)cc2)cc1 | -14.5% | -9.4% | -15.1% | -15.2% | 18.6% | -30.9%
CC(C)(C)n1nc(C2CC2)c(Br)c1NC(=O)c1ccc(Cl)cc1 | -4.45% | -0.95% | 22.9% | 0.45% | 11.1% | 1.7%
CCOC(=O)C1=C(C)N(Cc2ccccc2)C2(O)C1=CC(=O)C(Cl)=C2Cl (stereo unspecified) | 72.8% (active) | 45.5% | 46.8% | 54.9% | 49.5% | 42.4%
CCCCCC(=O)Nc1cc(S(=O)(=O)O)cc2cc(S(=O)(=O)O)cc(O)c12 | -24.1% | -15.2% | -8.85% | 10.7% | -9.85% | -7.7%
Cc1c(C)c(CO)c(C)c(C)c1CO | -15.8% | -19.4% | 15.8% | 4.9% | 12.1% | -2.1%
COC(=O)c1ccccc1CC1Cc2c(C)ccc(C)c2C1=O (stereo unspecified) | -3.9% | 3.1% | 0.15% | 3.45% | 0.55% | 17.8%
CCCCCCC(=O)/C=C/c1cccc(OCc2cccc(Cl)c2)c1 | 24.4% | 16.8% | 19.1% | 16.8% | 1.55% | 4.65%
CCN(c1ccccc1)S(=O)(=O)c1cc(N)ccc1C | -23.8% | -10.7% | 2.55% | -2.8% | -0.25% | 4.55%
CSc1cccc(NC(=O)/C=C/C(=O)O)c1 | -3.05% | 5.1% | 16.3% | -58.5% | 6.65% | -0.9%
N=C1N=Nc2nc(C(C(=O)c3cccc(O)c3)c3nc4n(c3O)C(=N)N=N4)c(O)n21 (stereo unspecified) | 18.8% | 23.9% | -8.9% | 10.4% | -2.75% | 28.6%
COc1cc(C)c(O)c(C)c1C | -1.9% | -4.1% | -6.55% | -30.3% | -13.1% | 8.35%
Cc1cc2ccccc2c[n+]1C1CCc2ccccc2C1=O (stereo unspecified) | 7.1% | 5.6% | 30.6% | 24% | 3.4% | 20.2%
CCOC(=O)C1C=NC([N+](=O)[O-])=C1Br (stereo unspecified) | 0.15% | 24.8% | 13.4% | -4.25% | 18.4% | 9.15%
CC(C)(N)COCOCC(C)(C)N | 6.8% | -5.35% | -1.15% | 2.4% | 5.8% | 0%
CC1NC(=O)C2CCCN2C(=O)C2CCCN2C(=O)C(C(C)C)NC(=O)C(Cc2ccccc2)NC(=O)C(Cc2ccccc2)NC(=O)C2CCCN2C(=O)C2CCCN2C(=O)C(Cc2ccccc2)NC(=O)C(Cc2ccccc2)NC1=O (stereo unspecified) (cyclo(AFFPPFFVPP); configuration not given here) | 6.65% | -8.5% | -2.35% | 2.8% | 1.25% | 16.6%

Structure (SMILES) | growth inhibition [1] | growth inhibition [2] | growth inhibition [3] | growth inhibition [4] | growth inhibition [5] | growth inhibition [6]
O=C(Nc1ccc(Cl)cc1)P(=O)(O)c1ccccc1 | -11.8% | -0.95% | -23.1% | -26.8% | -16.8% | 18.1%
NC(=O)c1nnc2ccc(F)cc2c1N | -35.2% | -37% | -23.2% | -2.55% | -9.35% | -27.2%
COC(=O)Nc1c2ccccc2c(NC(=O)OC)c2ccccc12 | -7.15% | 13% | 19.7% | -88.8% | 23.1% | 0.75%
O=C1CCC(C(=O)Nc2ccc(Cl)cc2Cl)N1 (stereo unspecified) | -0.15% | 3.3% | 7.2% | 42.4% | 3.45% | 8.75%
CC(C)CNC(=O)Cn1c2c(c3ccccc31)CCCC2 | -4.5% | -32.7% | 1.4% | 3.75% | -14.8% | -10.8%
O=CC(Cc1ccccc1)C(=O)CCc1ccccc1.[Cu+2] (stereo unspecified) | 40.1% | 13.9% | 4.95% | -48.6% | 0.4% | 2.55%
CC(C)=CCC/C(C)=C/C=O | 9.1% | 2.95% | 5.1% | 9.6% | 7.95% | 8.4%
N#CC(=S)N(C(=O)c1ccc(Cl)cc1)c1ccccc1Cl | -1.4% | 28.6% | 12.6% | -18.9% | 45.5% | 24.9%
CCCCCCCCCCCCCCCC(=O)OCC1OC(OC2(COC(=O)CCCCCCCCCCCCCCC)OC(COC(=O)CCCCCCCCCCCCCCC)C(OC(=O)CCCCCCCCCCCCCCC)C2OC(=O)CCCCCCCCCCCCCCC)C(OC(=O)CCCCCCCCCCCCCCC)C(OC(=O)CCCCCCCCCCCCCCC)C1OC(=O)CCCCCCCCCCCCCCC (stereo unspecified) | -6.25% | -26% | -34.1% | -14.7% | -13.9% | -6%
CCOC(=O)C(/C=C/c1cc(C)c(C)c(C)c1)(NC=O)C(=O)OCC | -3.25% | 2.55% | 9.6% | 5.75% | 12.1% | -1.3%
O=C(/C=C/c1ccccc1)NC1C=Nc2ccc(Cl)cc2NC1=O (stereo unspecified) | 39% | 53.7% | 38.5% | 23% | 28.2% | 26.2%
Nc1ccc(Nc2c3ccccc3nc3ccccc23)cc1 | 96% (active) | 33% | 23.4% | 10.3% | 23.4% | 69.3%
Cc1ccc(S(=O)(=O)OCC2=C(COS(=O)(=O)c3ccc(C)cc3)C3c4ccccc4C2c2ccccc23)cc1 | 31.3% | 5.35% | 1.55% | -27.8% | -1.35% | 4.8%
CCCCCCCCCCOC(=O)c1ccccc1O | -4.95% | -7.15% | 3.1% | -111% | 4.4% | -10.4%
COC1(OC)c2no[n+]([O-])c2CCC1O (stereo unspecified) | -6.6% | -17.4% | -24.1% | 10% | 4% | -4.45%
CC1C[C@]2(C)C(=O)N(c3ccccc3)C(=N)[C@@H]2N(C)c2ccccc21 (stereo partly specified) | -14.2% | 6.7% | -3.55% | -4.15% | 25.9% | -15.8%
C=CCc1c(O)c2ccccc2[nH]c1=O | -5.35% | 15.6% | -25.9% | 12.7% | 4.45% | 1.5%
CCOC(=O)Cc1nc2ccccc2[nH]c1=O | 25% | -11.7% | 1.25% | 0.35% | -6.35% | -17.2%
